Compounds with a hit are over-represented: about 3.1% of the library has one in this group of screens.
PLK1 PBD block: qHTS for Inhibitors of PLK1-PDB (polo-like kinase 1 - polo-box domain): Primary Screen | Serine/threonine-protein kinase PLK1 (Homo sapiens), P53350 | Potency, µM, for inactives: max response, negative = inhibition, actives largely listed as inhibitors | Plk1 PBD binding of FITC phosphopeptide, fluorescence polarization | actives 2.8% (n = 360,000); further: potency means the concentration at half of the fitted maximal effect; series mostly up to about 57 µM; on the % scale 0 is the no-effect control and ±100 the full control effect; nearly all actives have a fitted effect of over 65% in size
Target sequence (P53350 whole entry, looked up, the tested form may be a part): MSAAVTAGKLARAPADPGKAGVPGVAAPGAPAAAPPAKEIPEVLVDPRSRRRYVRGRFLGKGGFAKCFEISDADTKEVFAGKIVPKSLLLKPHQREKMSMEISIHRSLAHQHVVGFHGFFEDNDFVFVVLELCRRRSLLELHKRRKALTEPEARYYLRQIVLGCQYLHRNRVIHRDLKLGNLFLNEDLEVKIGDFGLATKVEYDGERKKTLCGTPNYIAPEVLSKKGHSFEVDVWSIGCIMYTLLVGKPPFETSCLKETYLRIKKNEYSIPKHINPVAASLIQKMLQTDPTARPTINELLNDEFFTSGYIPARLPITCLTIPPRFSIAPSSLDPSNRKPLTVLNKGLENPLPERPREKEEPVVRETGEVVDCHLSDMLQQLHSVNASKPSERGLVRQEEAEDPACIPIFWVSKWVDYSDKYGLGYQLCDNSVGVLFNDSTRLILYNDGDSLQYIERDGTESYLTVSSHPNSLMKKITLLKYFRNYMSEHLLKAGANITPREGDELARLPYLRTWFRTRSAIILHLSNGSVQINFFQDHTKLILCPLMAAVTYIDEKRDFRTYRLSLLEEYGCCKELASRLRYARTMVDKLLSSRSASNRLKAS
VDR inhibitor: Inhibitors of the vitamin D receptor (VDR): qHTS | Vitamin D3 receptor (Homo sapiens), P11473 | actives 0.93% (n = 400,000) | Potency, µM, inactives show max response, negative = inhibition, hits mostly inhibitors | VDR-SRC2-3 peptide fluorescence polarization, 2 h; further: potency means the concentration at half of the fitted maximal effect; on the % scale 0 is the no-effect control and ±100 the full control effect
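Measured by FP: displacement of SRC2-3 coactivator peptide from VDR by library compounds, following a two-hour ambient incubation.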
TSHR antag: Antagonists of the Thyroid Stimulating Hormone Receptor: HTS campaign; Thyrotropin receptor (Homo sapiens), P16473; TSHR-expressing cells, TSH-stimulated cAMP HTRF, 2 h; stronger effect = lower value; activity change, negative = inhibition, % at 11.5 µM; actives 0.2% (n = 330,000); AID 504810, 2011;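 active means activity change below a set negative limit, meaning inhibition stronger than a set level, cut at about -70% in these data; inconclusive means activity change between two set negative limits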; further: on the % scale 0 is the no-effect control and ±100 the full control effect
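Read-out is FRET at 665 nm (cryptate excitation 337 nm) from a cryptate-tagged anti-cAMP antibody, competed by cell cAMP against cAMP-d2. Compounds are tested on freshly harvested TSHR cells challenged with 4nM TSH (EC80) for 2 hours at 37 deg C.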
Vif-A3G inh: qHTS for Inhibitors of Vif-A3G Interactions: qHTS | HeLa A3G-eYFP + Vif (tagged APOBEC3G with the HIV-1 protein that degrades it), YFP fluorescence, overnight | Potency, µM (titrated, usually from 46.1 µM), inactives show at the top dose activity, negative = active, hits mostly inhibitors | actives 0.076% (n = 410,000); further: potency means the concentration at half of the fitted maximal effect; on the % scale 0 is the no-effect control and ±100 the full control effect; nearly all actives have a fitted effect of over 60% in size
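Read-out is eYFP fluorescence (Ex 488/Em 500-530) from Vif-expressing HeLa A3G-eYFP cells; more signal means A3G escaped Vif-mediated degradation. Cells plated overnight, compound pinned in, incubated overnight at 37 deg C.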
Vif-APOBEC3F blk: qHTS for Inhibitors of Vif-A3F Interactions: qHTS; HeLa A3F-eYFP + Vif (tagged APOBEC3F with the HIV-1 protein that degrades it), YFP fluorescence increase; Potency, µM (titrated, usually from 46.1 µM), inactives show at the top dose activity, negative = active; actives 0.2% (n = 390,000); further: potency means the concentration at half of the fitted maximal effect; % of control where 0% means no effect; nearly all actives have a fitted effect of over 65% in size
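Fluorescence increase (Ex 488/Em 500-530) after overnight compound treatment at 37 deg C flags inhibition of Vif-driven A3F-eYFP loss in stable HeLa A3F-eYFP/Vif cells seeded overnight beforehand.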
An asterisk follows results filed as active; ? = inconclusive; nt = not tested or not shown; ! = not active in a repeat. Unless noted, the call rests on the fitted dose curve; in most records, active means well fitted curve in the direction sought with a large enough effect; inconclusive means small, poorly fitted or top-dose-only effect, or another doubt; inactive means no such curve, though single readings can be large; an effect the other way counts as inactive or inconclusive.

SMILES	PLK1 PBD block	VDR inhibitor	TSHR antag	Vif-A3G inh	Vif-APOBEC3F blk
COc1ccc(-c2nnn(CC(=O)N(CC(=O)NC3CCCC3)c3ccccc3)n2)cc1OC	3.8µM*	79µM*	-7	0%	-3%
Oc1ccc(Br)cc1-c1cc(-c2ccccc2Cl)[nH]n1	24µM*	?	-11	-11%	-10%
COc1ccc(Cc2nnc(NS(=O)(=O)c3ccc([N+](=O)[O-])cc3)s2)cc1	30µM*	-3%	-5	1%	-7%
O=C1NC(c2ccc3c(c2)OCO3)Nc2ccccc21 (stereo not drawn)	-3%	17%	0	?	-1%
O=C(O)c1ccc(-n2cccc2/C=C2/NC(=O)N(c3cccc(Cl)c3)C2=O)cc1	27µM*	-29%	-6	1%	-7%
CCCCCC/C(C)=C1/SC(=S)NC1=O	24µM*	?	-85*	-8%	-5%
CC(=O)Nc1nc(=S)n(-c2ccccc2)[nH]1	27µM*	-26%	3	0%	-8%
Cc1cccc(NC(=S)N/C(=N/S(=O)(=O)c2ccccc2)c2ccccc2)c1	24µM*	89µM*!	-4	-5%	-1%
Cc1ccc(-n2nc(C(=O)N(C)c3ccc(C)c(C)c3)c3c4ccccc4n(C)c3c2=O)cc1	nt	-17%	nt	nt	nt
Cc1cc(NS(=O)(=O)c2ccc(NC(=O)c3cc(-c4ccccc4Cl)nc4ccccc34)cc2)no1	67µM*	7%	0	-12%	3%
CCC(C)NC(=O)Cn1c(=O)n(-c2ccc(C)c(C)c2)c(=O)c2c(C)c(C(=O)N(CC)CC)sc21 (stereo not drawn)	nt	-7%	nt	-1%	1%
CCn1nnc2cc(C(=O)Nc3ccc(OC)cc3)ccc21	nt	7%	nt	0%	0%
COc1ccc(-c2nc3cnc(N4CCN(C)CC4)nc3n(Cc3ccc(F)cc3)c2=O)cc1	nt	-4%	nt	nt	nt
S=c1[nH]c2nc(Cl)c(Cl)nc2[nH]1	-21%	nt	nt	0%	-11%
COc1ccc(OC)c(C(=O)NC(CC(N)=O)c2ccc(N3CCN(c4ccc(F)cc4)CC3)c([N+](=O)[O-])c2)c1 (stereo not drawn)	30µM*	?	8	-1%	-2%
O=S(=O)(c1ccccc1)N1CCN(S(=O)(=O)c2ccccc2)c2ccccc21	1%	-11%	nt	0%	2%
COc1ccc(/C=C/c2ccc(=O)n(Cc3ccccc3)n2)cc1	12µM*	?	-7	-1%	11%
CCC(NC(=O)Nc1nnc(C(F)(F)F)s1)(C(F)(F)F)C(F)(F)F	-5%	11%	-87*	0%	0%
Cc1ccc2nc(CS)[nH]c2c1	nt	nt	nt	0%	nt
Cc1oc(-c2ccccc2Cl)nc1CSc1nncn2c1cc1occc12	nt	-7%	nt	0%	-1%
CNc1oc(Cc2ccccc2)nc1S(=O)(=O)c1ccccc1	2.7µM*	-25%	6	2%	-5%
CN(C)c1ccc(/C=C/c2ccnc3c([N+](=O)[O-])cccc23)cc1	nt	nt	nt	-11%	nt
O=C(Nc1ccc2nc(-c3ccco3)c(-c3ccco3)nc2c1)N1CCCCCC1	24µM*	?	-8	-1%	-6%
Nc1nc(NC(=O)c2ccc(F)cc2)ns1	30µM*	?	-5	4%	-2%
CC1(C)Cc2c(sc3nn[nH]c(=O)c23)CO1	?	-1%	2	-2%	0%
SMILES	PLK1 PBD block	VDR inhibitor	TSHR antag	Vif-A3G inh	Vif-APOBEC3F blk
COC(=O)c1ccc(CNC(=O)C2CCC(=O)N(CCCc3ccccc3)C2)cc1 (stereo not drawn)	3.4µM*	?	17	2%	2%
CCNC(=O)Nc1cc(S(=O)(=O)Nc2ccc(OC)cc2)ccc1N1CCOCC1	4%	10%	-7	-2%	5%
c1ccc(CNc2nc(-c3ccoc3)nc3ccccc23)cc1	nt	32µM*	nt	nt	nt
COc1ccc(NC(=O)CSC2=Nc3ccccc3C3=NC(Cc4ccccc4)C(=O)N23)cc1 (stereo not drawn)	nt	-4%	nt	-4%	4%
COc1cc(/C=C2\C(=N)N3N=C(S(C)(=O)=O)SC3=NC2=O)cc(OC)c1OCCOc1ccc(C)cc1	21µM*	?	-2	-5%	10%
O=S(=O)(Nc1nc2ccccc2nc1Nc1ccc2c(c1)OCCO2)c1cccs1	-20%	4%	-4	-16%	11µM*
CCOc1cccc(/C=N/NC(=S)Nc2ccccc2[N+](=O)[O-])c1O	1%	-14%	-15	-22%	-21%
Cc1nc2ccn(Cc3ccco3)c(=O)c2cc1C(=O)NCc1ccc(F)cc1	nt	-8%	nt	-5%	0%
CCOc1ccc(N2C(=O)S/C(=C\c3cccn3C)C2=O)cc1	-1%	5%	-23	-13%	?
Brc1cccc(OCCSc2ncccn2)c1	13µM*	-21%	2	-4%	-2%
CCOC(=O)c1nn(-c2ccccc2C)c(=O)c(C#N)c1C	-6%	0%	-5	1%	1%
COc1cc(OC)c(NC2(c3ccccc3)C(=O)c3ccccc3C2=O)cc1Cl	nt	15%	nt	-4%	-6%
CN(C)c1ccc(Cn2ccc3ccccc32)cc1	nt	nt	nt	-2%	nt
CCSc1ncnc2nc[nH]c12	nt	-5%	nt	4%	nt
C=C(C)[C@@H]1CCC2(C(=O)O)CC[C@]3(C)[C@H](CC[C@@H]4[C@@]5(C)CCC(=O)C(C)(C)[C@@H]5CC[C@]43C)[C@@H]12 (stereo partly drawn)	13µM*	-17%	-2	2%	0%
Brc1ccccc1-c1nnc2sc(-c3ccc4c(c3)OCCO4)nn12	-4%	9%	-1	?	-3%
Cc1ccc(S(=O)(=O)N2CCN(c3nc(-c4ccc(CN5CCOCC5)s4)nc4ccccc34)CC2)cc1	nt	-19%	nt	2%	nt
O=C1c2cc(O)cc(O)c2OC[C@@H]1c1ccc(O)c(O)c1	nt	-2%	nt	nt	nt
COc1ccc(F)cc1S(=O)(=O)N1CCCN(S(=O)(=O)c2cc(F)ccc2OC)CC1	27µM*	-4%	1	7%	-2%
O=c1[nH]c2ccccc2c(O)c1SCCO	-6%	0%	3	0%	1%
c1csc(-c2nn3c(C4COc5ccccc5O4)nnc3s2)c1 (stereo not drawn)	24µM*	?	0	-2%	6%
CCCCn1c(N)c(N(CC(C)C)C(=O)Cc2ccc(S(=O)(=O)N3CCOCC3)s2)c(=O)[nH]c1=O	-24%	-7%	nt	?	25µM*
CC1(C)CC(=O)C(C(c2ccc3c(c2)OCO3)C2C(=O)CC(C)(C)CC2=O)C(=O)C1	17µM*	nt	nt	0%	nt
COc1cccc2cc(-c3cn4c(n3)sc3cc(F)ccc34)c(=O)oc12	nt	14%	nt	4%	-5%
CCN(CC)c1ccc(N=Cc2ccc(N(CC)CC)cc2O)cc1	71%	50µM*	15	-2%	-4%
COC(=O)c1ccc(C(=S)N2CCOCC2)cc1	12µM*	-1%	10	-5%	3%
